# The list is not random: actives were taken first. Their share in the collection is about 1.6%.
# S1P2 blocker: S1P2 (human) receptor antagonism. O95136. hit rate 0.21% among 97,000. cell-based S1P2 antagonist assay, inhibition at 5 uM. inhibition, % at 5 µM. AID 736; in the data active means inhibition above about 45%;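 further: CRE beta-lactamase reporter cells expressing human S1P2 stimulated with S1P; 0% = agonist at EC80 alone and 100% = agonist plus reference antagonist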
# Target sequence (O95136 whole entry, looked up): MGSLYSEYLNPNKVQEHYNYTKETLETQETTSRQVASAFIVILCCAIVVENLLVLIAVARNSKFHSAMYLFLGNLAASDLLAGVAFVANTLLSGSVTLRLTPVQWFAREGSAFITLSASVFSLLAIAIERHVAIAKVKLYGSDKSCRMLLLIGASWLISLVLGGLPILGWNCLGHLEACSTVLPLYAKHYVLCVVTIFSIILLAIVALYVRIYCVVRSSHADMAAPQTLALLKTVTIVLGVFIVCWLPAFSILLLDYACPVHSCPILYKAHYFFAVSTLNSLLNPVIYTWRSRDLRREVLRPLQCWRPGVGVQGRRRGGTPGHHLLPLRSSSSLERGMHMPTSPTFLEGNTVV
# cytoskel mod: modifiers of cytoskeleton assembly | HUVEC TNFa F-actin phalloidin imaging, high content | inhibition, % at 2 µM | AID 836 | hit rate 0.18% among 91,000;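 active means inhibition above the batch mean plus 3 SD and confirmed as a hit by visual image inspection, cut at about 30% in these data, passing the limit was not always enough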
# S1P2 agonist: activates the human S1P2 receptor | O95136 | S1P2-expressing cell line, agonist reporter read-out | activation, % at 4.5 µM | hit rate 0.46% among 97,000 | AID 729; in the data active means activation above about 16%;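 further: 0% = vehicle low control and 100% = maximal reference agonist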
# E-sel TNF inh: blocks E-selectin expression induced by TNF alpha; HUVEC TNFa-induced E-selectin immunofluorescence, high content; inhibition, % at 2 µM; hit rate 0.71% among 120,000; AID 1246;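 active means inhibition above the batch mean plus 3 SD, and confirmed as a hit on visual image review, cut at about 43% in these data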;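 further: 0% = TNF-stimulated DMSO wells and 100% = unstimulated control wells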
# TNFa cytotox: HUVEC cytotoxicity counter-screen, TNF alpha stimulated. HUVEC TNFalpha-stimulated, Hoechst cell count, imaging. cell count reduction, % at 2 µM. hit rate 0.17% among 93,000. AID 848;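 active means cell count reduction exceeding the screen mean by over 5 SD, scaled to untreated wells per plate, cut at about 78% in these data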;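 further: cells counted after 24 h of TNF alpha exposure following the 1 h pretreatment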
# VCAM1 TNFa inh: reduces TNF alpha induced VCAM1 expression in HUVEC. HUVEC TNFa-induced VCAM-1 immunofluorescence, high-content imaging. inhibition, % at 2 µM. hit rate 0.48% among 95,000;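 active means inhibition above the batch mean plus 3 SD, with images confirmed as a hit by eye, cut at about 37% in these data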;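 further: 0% = TNF-stimulated DMSO wells and 100% = unstimulated control wells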
# Starred values were filed as active, the others as inactive; ? = inconclusive; / = no result given.
SMILES,S1P2 blocker,cytoskel mod,S1P2 agonist,E-sel TNF inh,TNFa cytotox,VCAM1 TNFa inh
COc1ccc(OC)c(NC(=O)CSc2nc3c(c(=O)n(C)c(=O)n3C)n2C)c1,-42,47,17*,-14,4,7
CC1=Nc2ccccc2/C1=C/c1c(N)n2c(S(=O)(=O)CC(C)C)nsc2nc1=O,/,/,/,96*,/,/
CCC1=Nc2cc(C(=O)NCCCOC)ccc2Sc2ccccc21,-2,-22,-1,33,42,60*
Cc1cc(=S)cc(C)n1CCO,/,/,/,-1,/,/
Cc1ccccc1OCC(=O)NC1=NCCS1,-12,3,-6,-5,-2,4
CCN1CCN(c2nc3c(c(=O)[nH]c(=O)n3C)n2CCSc2nc3ccccc3s2)CC1,8,0,-2,/,-9,12
COC(=O)c1cccc(S(=O)(=O)N(Cc2ccco2)Cc2cc3cc(OC)c(OC)cc3[nH]c2=O)c1,0,/,-4,13,-35,-5
Cc1ccccc1Cn1ccc(NC(=O)c2cnn3c2NC(c2ccccc2)CC3C(F)(F)F)n1 (stereo unspecified),-7,16,-4,75*,-34,4
Cc1cc(N2CC(C)OC(C)C2)n2cc(-c3ccccc3)nc2n1 (stereo unspecified),/,/,/,8,/,/
COc1ccc(Br)cc1CN(C)CC(=O)Nc1ccccc1Cl,/,/,/,20,/,/
COC(=O)c1ccc(NC(C)=O)cc1O,/,/,/,-18,/,/
CCOC(=O)c1ccc(N2C(=O)CC(N3CCC(O)(c4ccc(Br)cc4)CC3)C2=O)cc1 (stereo unspecified),46*,/,-8,-13,29,?
COc1cccc(/C(O)=C2/C(=O)C(=O)N(Cc3cccnc3)C2c2ccco2)c1 (stereo unspecified),-12,-16,-7,-23,10,4
Cc1nc2ccccc2cc1OCc1ccc(Cl)cc1,70*,/,-3,/,/,/
Clc1ccc(-c2nnc(-c3ccco3)o2)cc1,2,-1,-2,77*,-12,-10
CCCc1nc(N)c(C#N)c(N)c1C#N,-37,-40,17*,/,-23,12
CCOC(=O)Cc1nnc(NC(=O)CSc2ccc(Cl)cc2)s1,-10,12,-3,67*,-1,26
COc1cc(-c2nnc(COC(=O)c3c4c(nc5ccccc35)CCCC4)o2)cc(OC)c1OC,-21,6,43*,9,-24,-1
CCOCCCn1c(=NC(C)=O)c(C(=O)OCC)cc2c(=O)n3ccccc3nc21,-40,-5,19*,-21,9,18
COC(=O)Nc1sccc1C(=O)Nc1sccc1C(=O)OC,-10,-9,-1,-10,-1,9
O=CN1CCN(C(=O)c2ccc(-c3nc4ccccc4s3)s2)CC1,/,/,/,11,/,/
CSC(=S)N/N=C(\C)c1ccccc1,/,/,/,-11,/,/
COc1cc(NC(=O)CSc2ncnc3c2cnn3Cc2ccccc2)cc(OC)c1,12,-3,-3,23,-18,13
N=c1c(C(=O)NCc2ccc(F)cc2)cc2c(=O)n3ccccc3nc2n1CC1CCCO1 (stereo unspecified),-43,-4,31*,/,8,23
CCCC1=Nc2cc(C(=O)NCCCOCC)ccc2Sc2ccccc21,2,-46,-2,-9,74,94*
SMILES,S1P2 blocker,cytoskel mod,S1P2 agonist,E-sel TNF inh,TNFa cytotox,VCAM1 TNFa inh
COCCNC(=O)/C=C/c1c(Cl)cccc1Cl,/,/,/,-15,/,/
Cc1ccc(NC(=O)c2ccc(OC(=O)CCN3C(=O)c4ccccc4C3=O)cc2)cc1,2,-9,-11,44*,6,0
CC(=O)c1cccc(NS(=O)(=O)N(C)C)c1,-6,-2,-2,-27,5,-2
Cc1ccc(S(=O)(=O)N2CCNC(=O)CC2)cc1,/,/,/,-14,/,/
O=C(CCS(=O)(=O)c1ccccc1)Nc1nc2c(s1)COc1ccccc1-2,13,46*,-8,/,-65,25
Cc1ccc(C)c(SCc2noc(C(=O)NCC3CCCO3)c2C(=O)O)c1 (stereo unspecified),-6,0,-13,10,-34,-10
CCS(=O)(=O)Nc1ccc(C(=O)c2ccccc2)cc1,-14,5,-4,6,-7,-10
O=C(NN=C1CCCCCCCCCCC1)c1ccccc1F,/,/,/,18,/,/
O=c1[nH]c2cccnc2n1Cc1ccccc1,0,35*,-9,-9,-10,-8
Cc1cccc(CS(=O)(=O)c2nnc([C@H](Cc3ccccc3)NC(=O)OC(C)(C)C)o2)c1,12,-2,-4,12,23,58*
COc1cc2c3nnc(-c4ccc(F)cc4)c-3cn(Cc3ccccc3)c2cc1OC,6,33*,-3,15,-12,5
Cc1ccc(C(=O)CSc2nsc(C)c2C#N)cc1,21,74*,-3,22,-10,1
Oc1ccccc1C1=Nc2ncnn2C(c2ccccc2)C1 (stereo unspecified),/,/,/,96*,/,/
COc1ccc(C(=O)c2ccc(N(C)C)cc2)c2ccccc12,-20,27,-2,-4,54,60*
O=C(N/N=C/c1ccco1)c1cc(-c2cccc(Br)c2)nc2ccccc12,/,/,/,9,/,/
C=C(C)CC(NCCc1ccccc1)c1ccco1 (stereo unspecified),/,/,/,72*,/,/
O=C(NC(Cc1c[nH]c2ccccc12)C(=O)O)c1ccco1 (stereo unspecified),-7,?,-2,7,100*,?
O=C(COC(=O)CNS(=O)(=O)c1ccc(F)c(F)c1F)Nc1ccc(OC(F)F)cc1,/,/,/,-5,/,/
CCN(CC)c1ccc(-c2nn3c(-c4n[nH]c5c4CCC5)nnc3s2)cc1,3,-26,-1,3,55,48*
N#CC1=C(N)Oc2cc(N)ccc2C1c1cccnc1 (stereo unspecified),/,/,/,-1,/,/
COc1ccc(-c2nc(CN(CC3CCC(=O)N3)C(C)C)c(C)o2)c(C)c1C (stereo unspecified),/,/,/,6,/,/
Cc1onc(C(=O)N2C(C)CCCC2C)c1[N+](=O)[O-] (stereo unspecified),/,/,/,-30,/,/
CC1CCc2c(nc3sc4c(c3c2N)CCCC4)C1 (stereo unspecified),/,/,/,11,/,/
Cc1cc(NC(=O)C2C3C=CC(C3)C2C(=O)O)no1 (stereo unspecified),-12,?,-4,-2,100*,?
CN1CCCN(S(=O)(=O)c2cccc(Cl)c2Cl)CC1,/,/,/,94*,/,/
CSCCC(NC(=O)OCc1ccccc1)C(=O)O (stereo unspecified),-10,18,-3,-18,-24,97*
COCCN1C=C(C(=O)OC)C(c2ccc(Cl)cc2)C(C(=O)OC)=C1,/,/,/,-30,/,/
CC(CN1CCOCC1)C(=O)c1ccccc1 (stereo unspecified),-1,4,-5,0,-9,-15
